This note sets out measurements from PubChem BioAssay (NCATS).

The nature of assay [1]: Validation screen for inhibitors of Lassa infection (AID 463096; calls by dose curve; note: potency is the fitted concentration of half-maximal effect). As to conditions: Lassa virus infection, cell-based; series mostly up to 46.1 µM.
Assay [2] is described as follows: Cytometric Cell-Based qHTS for Inhibitors of the mTORC1 Signaling Pathway in MEF (Tsc2-/-, p53-/-) Cells (AID 2660).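 Note: Tsc2 and p53 null MEFs carrying empty vector with compound for 24 h; percent of cells above a phospho-rpS6 to PI ratio cutoff in each well.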 As to conditions: mTORC1 pathway cytometry; series mostly up to 38.3 µM. The method in brief:
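Readout: Alexa-488 phospho-rpS6 (Ser235/236) intensity divided by PI intensity, thresholded against 7.5 nM rapamycin wells and reported as % positive cells. PI cell count served as the viability measure. Compound exposure was 24 hrs at 37 degree Celsius.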
(qHTS replaces the single test concentration by a dilution series.)

Assay [3] is described as follows: High Content Imaging Cell-Based qHTS for Inhibitors of the mTORC1 Signaling Pathway in MEF (Tsc2-/-, p53-/-) Cells (AID 2666).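 Note: percent of cells scored positive for phospho-rpS6 Ser235/236 immunostaining by imaging.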 As to conditions: series mostly up to 38.3 µM. The method in brief:
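Cells were plated, dosed with compound after 24 hrs, and incubated another 24 hrs at 37 degree Celsius. Fixed cells were immunostained for phospho-rpS6 Ser235/236 and counterstained, and the normalized signal was scored as % active cells against rapamycin and DMSO controls.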

The nature of assay [4]: High Content Imaging Cell-Based qHTS for Inhibitors of the mTORC1 Signaling Pathway in MEF Cells (AID 2667).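 Note: Tsc2-/- p53-/- MEFs stably re-expressing wild-type Tsc2 exposed 24 h.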 The following applies: series mostly up to 38.3 µM. The method, boiled down: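 Immunofluorescence for rpS6 phosphorylation in MEFs of Tsc2-/-, p53-/- background rescued with WT Tsc2. Compound exposure lasted 24 hrs. Inhibition was scored against rapamycin-treated control wells.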

Assay [5] concerns the target Ubiquitin carboxyl-terminal hydrolase 2 (Homo sapiens) (UniProt O75604). Description: qHTS Validation Assay for Inhibitors of Ubiquitin-specific Protease USP2a Using CHOP2 as the Reporter (AID 463106). Note: potency is the fitted concentration of half-maximal effect. As to conditions: USP2a cleavage of CHOP2 reporter, enzymatic; series mostly up to 38.3 µM. The method, boiled down: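 10nM USP2 core + cpd, 30min RT; add 25nM Ub-CHOP2/25nM substrate; 60min RT; FI 485/531nm. Buffer Tris pH 8.0, CaCl2, BME, CHAPS. Norm. to NEM = 100% inhibition; time-zero read flags fluorescent artifacts.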

The target in assay [6] is DNA polymerase III PolC-type (Bacillus subtilis (strain 168)) (UniProt P13267). Briefly: qHTS Validation Assay for the Inhibitors of DNA Replication in Gram-Positive Bacteria (AID 485295).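 Note: reconstituted holoenzyme with PolC plus beta clamp SSB and primase; PicoGreen fluorescence of double-stranded DNA made on primed circular M13 template.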 As to conditions: Gram-positive bacterial DNA replication assay; series mostly up to 57.1 µM. The method in brief:
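Inhibition of DNA synthesis by the reconstituted PolC holoenzyme, monitored through PicoGreen staining of dsDNA formed from ssM13Gori, dNTPs and NTPs, with compound preincubation and room-temperature reaction.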

The nature of assay [7]: qHTS Validation Assay to Find Inhibitors of Chronic Active B-Cell Receptor Signaling (AID 485345; active = well fitted curve in the direction sought with a large enough effect in the main read-out, with a control signal flat, not every such curve was filed as active). As to conditions: ABC-DLBCL cells, chronic BCR signaling reporter, CBG luciferase; series mostly up to 46.1 µM. The method, boiled down:
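Read-out: ratio of filter-corrected green (IkappaBalpha fusion) to red (native) luciferase signal in doxycycline-induced TMD8 cells after 4 h at 37C. Titration spanned 46 uM–3 nM; Data were normalised to basal cells and 10 uM MG-132 wells.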

Assay [8] addresses Tumor susceptibility gene 101 protein (Homo sapiens) (UniProt Q99816). Briefly: qHTS Validation Assay for Iinhibitors of HIV-1 Budding by Blocking the Interaction of PTAP/TSG101 (AID 485342; calls by dose curve). As to conditions: TSG101-PTAP binding, fluorescence polarization, 4-point titration; series mostly up to 115 µM. The method, boiled down: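 Compound wells held the Tsg101 binding domain (10 uM) and a FITC-conjugated PTAP peptide (50 nM) in buffer at pH 7.5 containing 0.15 M NaCl and 0.01% Tween 20; polarization was recorded after 20 min, r.t.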

A short description of assay [9]: Validation screen for small molecules that induce DNA re-replication in MCF 10A normal breast cells (AID 463097). Note: nearly all actives have a fitted effect of over 60% in size. Note: potency is the fitted concentration of half-maximal effect. As to conditions: MCF 10A cells, DNA re-replication phenotype imaging; series mostly up to 46.1 µM. The method, boiled down:
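Following 48 hr compound incubation (37 C, 5% CO2), MCF 10A cells receive Hoechst for 40 min at 37 C. Nuclei are then scanned (excitation 405 nm, emission 500-530 nm) for total fluorescence intensity.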

SMILES strings stand for the structures. Results filed as inconclusive are left out. Activity calls are given as the source filed them. Unless noted, calls come from the whole dose curve; as a rule, active = well fitted curve in the direction sought with a large enough effect; inconclusive = small, poorly fitted or top-dose-only effect, or another doubt; inactive = no such curve, though single readings can be large; an effect the other way counts as inactive or inconclusive.

Ubiquitin carboxyl-terminal hydrolase 2 (Homo sapiens), sequence (O75604 whole entry, looked up): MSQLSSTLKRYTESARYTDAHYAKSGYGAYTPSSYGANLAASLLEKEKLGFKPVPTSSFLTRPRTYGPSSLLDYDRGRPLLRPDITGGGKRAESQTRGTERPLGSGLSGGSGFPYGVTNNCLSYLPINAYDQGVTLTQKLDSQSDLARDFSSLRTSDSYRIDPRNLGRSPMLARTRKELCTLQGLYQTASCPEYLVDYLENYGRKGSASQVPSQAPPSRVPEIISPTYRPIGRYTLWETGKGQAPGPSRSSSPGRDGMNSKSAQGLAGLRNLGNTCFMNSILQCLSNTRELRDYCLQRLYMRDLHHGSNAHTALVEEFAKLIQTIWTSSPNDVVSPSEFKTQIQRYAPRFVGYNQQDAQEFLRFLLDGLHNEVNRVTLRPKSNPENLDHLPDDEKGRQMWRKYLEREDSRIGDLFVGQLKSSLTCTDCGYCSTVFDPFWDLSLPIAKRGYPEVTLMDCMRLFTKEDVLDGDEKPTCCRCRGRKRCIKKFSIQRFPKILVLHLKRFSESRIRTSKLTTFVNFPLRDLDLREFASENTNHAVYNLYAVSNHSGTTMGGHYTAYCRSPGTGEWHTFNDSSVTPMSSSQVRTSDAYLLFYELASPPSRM
DNA polymerase III PolC-type (Bacillus subtilis (strain 168)), sequence (P13267 whole entry, looked up): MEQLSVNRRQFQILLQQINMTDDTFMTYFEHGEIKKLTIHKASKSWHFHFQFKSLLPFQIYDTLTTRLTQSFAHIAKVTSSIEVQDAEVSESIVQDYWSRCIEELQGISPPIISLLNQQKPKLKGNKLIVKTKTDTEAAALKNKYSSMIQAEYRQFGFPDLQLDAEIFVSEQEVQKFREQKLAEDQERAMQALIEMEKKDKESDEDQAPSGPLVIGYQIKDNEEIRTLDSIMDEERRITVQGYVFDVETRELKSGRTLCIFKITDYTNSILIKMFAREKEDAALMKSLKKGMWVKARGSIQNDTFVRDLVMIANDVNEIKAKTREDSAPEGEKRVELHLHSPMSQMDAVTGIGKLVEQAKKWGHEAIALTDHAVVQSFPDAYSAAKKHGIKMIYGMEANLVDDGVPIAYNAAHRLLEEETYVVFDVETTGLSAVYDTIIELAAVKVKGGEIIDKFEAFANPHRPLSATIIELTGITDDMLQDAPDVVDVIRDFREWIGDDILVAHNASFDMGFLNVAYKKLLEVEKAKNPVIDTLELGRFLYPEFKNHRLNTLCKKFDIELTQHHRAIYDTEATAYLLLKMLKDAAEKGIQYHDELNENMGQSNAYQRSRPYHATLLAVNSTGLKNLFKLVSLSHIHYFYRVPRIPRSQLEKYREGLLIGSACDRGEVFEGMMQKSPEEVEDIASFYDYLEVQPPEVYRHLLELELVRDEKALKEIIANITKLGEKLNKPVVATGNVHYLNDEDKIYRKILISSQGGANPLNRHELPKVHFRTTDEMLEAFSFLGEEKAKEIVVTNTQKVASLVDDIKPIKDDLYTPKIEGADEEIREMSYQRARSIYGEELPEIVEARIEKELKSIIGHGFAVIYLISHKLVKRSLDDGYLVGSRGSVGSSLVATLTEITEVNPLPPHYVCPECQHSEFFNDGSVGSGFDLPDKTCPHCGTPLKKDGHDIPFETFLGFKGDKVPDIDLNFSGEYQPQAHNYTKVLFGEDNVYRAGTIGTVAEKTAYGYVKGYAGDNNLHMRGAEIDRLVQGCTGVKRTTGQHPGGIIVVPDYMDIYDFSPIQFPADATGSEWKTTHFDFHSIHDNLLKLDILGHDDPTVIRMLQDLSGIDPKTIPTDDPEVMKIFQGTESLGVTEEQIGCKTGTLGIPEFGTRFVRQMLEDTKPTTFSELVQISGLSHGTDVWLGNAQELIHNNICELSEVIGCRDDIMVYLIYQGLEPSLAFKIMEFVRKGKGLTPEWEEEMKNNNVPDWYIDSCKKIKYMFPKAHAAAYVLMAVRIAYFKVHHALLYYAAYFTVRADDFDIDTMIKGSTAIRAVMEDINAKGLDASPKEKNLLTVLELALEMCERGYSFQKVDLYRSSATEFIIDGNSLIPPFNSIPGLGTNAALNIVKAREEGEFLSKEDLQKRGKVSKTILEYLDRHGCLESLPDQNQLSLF
Tumor susceptibility gene 101 protein (Homo sapiens), sequence (Q99816 whole entry, looked up, the tested form may be a part): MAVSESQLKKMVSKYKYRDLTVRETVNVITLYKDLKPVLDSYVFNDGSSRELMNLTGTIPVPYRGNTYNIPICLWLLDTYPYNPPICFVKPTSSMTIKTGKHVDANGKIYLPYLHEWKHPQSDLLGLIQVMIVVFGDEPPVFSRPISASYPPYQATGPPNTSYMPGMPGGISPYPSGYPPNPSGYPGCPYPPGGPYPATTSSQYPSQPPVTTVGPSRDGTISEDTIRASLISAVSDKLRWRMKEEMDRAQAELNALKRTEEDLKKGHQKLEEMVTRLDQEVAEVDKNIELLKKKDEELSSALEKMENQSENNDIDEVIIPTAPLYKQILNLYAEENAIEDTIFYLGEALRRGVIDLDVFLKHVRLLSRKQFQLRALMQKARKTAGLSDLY

On to `Cc1nc(-c2ccc(-c3ccc(C(=O)N4CCc5cc6c(cc54)C4(CCN(C)CC4)CO6)cc3)c(C)c2)no1`, for which the Potency in assay [1] was 10 µM (active).

`CC(=O)[C@H]1CCC2C3CC[C@H]4C[C@H](O)CC[C@]4(C)C3CC[C@@]21C` (some centres undefined): the Potency entry in [2], in assay [3], in assay [4], in assay [1], in assay [5] and in assay [6] was “inactive” each time. The outcome in assay [7] was inactive.

In the case of `COC(=O)[C@@H](N)CCCN=C(N)N[N+](=O)[O-]`, the Potency entry in assay [2], in [3], in [4], in assay [5] and in assay [6] was “inactive” in each case. The result in assay [8] and in assay [7] was inactive.

Turning to `Clc1cnc(Oc2ccc(Oc3ncc(Cl)cc3Cl)cc2)c(Cl)c1`, the Potency result in assay [2], in assay [3], in assay [4], in [1], in assay [9] and in assay [5] was “inactive” each time. Besides, the Potency result in [6] was “inactive”. In [7], the call was inactive.

`Clc1ccc(C(c2ccc(Cl)cc2)n2cc[n+](CC(OCc3ccc(Cl)cc3Cl)c3ccc(Cl)cc3Cl)c2)cc1` (centres undefined): the Potency is 11.2 µM (active) in assay [1], 11.2 µM (active) in assay [9] and 13.1 µM (active) in [5].

Regarding `CCN(CC)CCNC(=O)c1ccc(NC(C)=O)cc1`, in [1], the Potency entry was “inactive”.

As for `CS(=O)(=O)Nc1ccc([N+](=O)[O-])cc1Oc1ccccc1`, in assay [1], the Potency entry is “inactive”.

On to `c1ccc(C2(c3ccccc3)CC2C2=NCCN2)cc1` (centres undefined), for which the Potency entry in assay [2], in [3], in assay [4], in [5] and in assay [6] was “inactive” each time. For the same compound, in assay [7], the compound was classed as inactive.

`O=C(N[C@H]1CN2CCC1CC2)c1ccc(Cl)cc1`: the Potency result in assay [2], in assay [3], in [4], in [5] and in assay [6] was “inactive” throughout. In assay [7], the result was inactive.

As to `CC[C@@H]1C(=O)OC[C@@H]1Cc1cncn1C`, the Potency result in assay [1] and in [9] was “inactive” throughout.

In the case of `c1ccc(CCCN2CCN(CCOC(c3ccccc3)c3ccccc3)CC2)cc1`, the Potency entry in assay [2], in [3], in [5] and in assay [6] was “inactive” each time. In addition, the call in assay [7] was inactive.

Regarding `CC(C)(C)NCC(O)c1ccc(O)c(CO)c1` (centres undefined), the Potency result in assay [1] is “inactive”.

On to `NC1CCc2cc(O)c(O)cc2C1` (centres undefined), for which the Potency result in assay [2], in assay [3], in assay [4], in assay [1], in assay [9] and in [6] was “inactive” each time. The result in [7] was inactive.

Turning to `CC[C@H](CO)Nc1nc(NCc2ccccc2)c2ncn(C(C)C)c2n1`, in assay [1], the Potency entry was “inactive”.

Consider `CC(C)NC(C)Cc1ccc(I)cc1` (centres undefined), for which the Potency entry in [2], in assay [3], in [4], in assay [1], in assay [9] and in [5] was “inactive” throughout. Besides, the Potency result in [6] is “inactive”. Further, the compound was classed as inactive in assay [7].
